# Screening results deposited in PubChem by National Center for Advancing Translational Sciences (NCATS).
# Only some compounds are listed: those with a hit (about 17% of all), similar ones and a draw of the others.
# DT40 TDP1 no CPT: qHTS for Inhibitors of human tyrosyl-DNA phosphodiesterase 1 (TDP1): qHTS in cells in absence of CPT; DT40 Tdp1-/- hTDP1 cells, no CPT, ATP luminescence, 48 h; Potency, µM (titrated, usually from 46.2 µM), inactives show at the top dose activity change, negative = growth inhibition, actives largely listed as inhibitors; hit rate 15% among 420,000; note: % is set by controls: 0 for no effect and ±100 for the full control effect; nearly all actives have a fitted effect of over 55% in size
#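 Compound effects on proliferation are scored in DT40 Tdp1-/-;hTDP1 cells in the absence of CPT. ATP levels (CellTiter-Glo luminescence) are recorded after a ≥48 hr, 37 °C incubation.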
# TDP1 cell CPT: growth inhibition of DT40 Tdp1-/-;hTDP1 cells with camptothecin (screen for TDP1 inhibitors). chicken DT40 Tdp1-/-;hTDP1 cells + 20 nM CPT, ATP luminescence, 48 h. Potency, µM (highest dose often 46.2 µM), without a hit: at the highest dose activity change, negative = growth inhibition, actives largely listed as inhibitors. hit rate 12% among 420,000. AID 686979; note: % is set by controls: 0 for no effect and ±100 for the full control effect; nearly all actives have a fitted effect of over 55% in size
#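 Cell growth measured by CellTiter-Glo luminescence after a minimum 48 h, 37 C compound exposure with 20 nM CPT in Tdp1-knockout DT40 cells stably expressing hTDP1, seeded 400/well; qHTS titration format.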
# ClpP mod: qHTS Assay for Activators of ClpP | hit rate 1.9% among 340,000 | AID 651965, 2013 | ATP-dependent Clp protease proteolytic subunit (Bacillus subtilis (strain 168)), P80244 | purified B. subtilis ClpP, FRET peptide cleavage, 20 min | Potency, µM (series often up to 57.5 µM), without a hit: top-dose activity change, negative = active; active = well fitted falling curve with a large enough effect; inconclusive = small, poorly fitted or top-dose-only effect; inactive = no such curve, though single readings can be large or run the other way; note: the source files actives as falling curves though it sought activators and does not explain the sign; nearly all actives have a fitted effect of over 65% in size
# Target sequence (P80244 whole entry, looked up): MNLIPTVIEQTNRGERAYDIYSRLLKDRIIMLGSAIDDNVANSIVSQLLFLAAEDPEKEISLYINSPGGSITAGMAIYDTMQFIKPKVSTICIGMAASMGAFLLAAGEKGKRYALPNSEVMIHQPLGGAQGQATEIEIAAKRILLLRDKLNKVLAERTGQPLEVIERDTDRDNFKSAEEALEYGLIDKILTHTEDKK
#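 Purified B. subtilis ClpP, 10 microg/mL final in Tris/HCl pH8 with KCl, BSA, glycerol and Tween-20, cleaved an Abz/nitrotyrosine-quenched decapeptide. Fluorescence (ex 320, em 430) was read at 0 and 20 min at room temperature. Delta was normalized to 5.8 microM ADEP and DMSO/no-enzyme controls.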
# TDP1 block: inhibitors of human tyrosyl-DNA phosphodiesterase TDP1; Q9NUW8; recombinant TDP1, AlphaScreen DNA substrate cleavage; Potency, µM (highest dose often 130 µM), without a hit: at the top dose activity change, negative = inhibition, usual class: inhibitors; hit rate 0.28% among 350,000; note: % is set by controls: 0 for no effect and ±100 for the full control effect; nearly all actives have a fitted effect of over 40% in size
#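 Tdp1 1 nM final; 15 min RT w/ cpd; substrate 15 nM, 5 min; beads 10 ug/ml, 10 min; AlphaScreen read. Neg ctrl: no enzyme.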
# * hit, by the source's call; ? = inconclusive; / = no result shown; ! = not active in a repeat; [ ] = another dose, or the depositor's remark. Unless noted, calls come from the whole dose curve; as a rule, active = well fitted curve in the direction sought with a large enough effect; inconclusive = small, poorly fitted or top-dose-only effect, or another doubt; inactive = no such curve, though single readings can be large; an effect the other way counts as inactive or inconclusive. Potency is the fitted concentration of half-maximal effect.
SMILES,DT40 TDP1 no CPT,TDP1 cell CPT,ClpP mod,TDP1 block
O=C(Nc1cc(Cl)cc(Cl)c1)c1ccc(F)c(S(=O)(=O)N2CCCCCC2)c1,10µM*,5.2µM*,?,0%
Cc1ccc2nc(-c3ccccc3)cc(C(=O)N3CCN(c4ccccc4O)CC3)c2c1,?,?,-3%,6%[0.505 µM]
COC(=O)c1cc(S(=O)(=O)N(C)C2CCCCC2)c[nH]1,-4%,6%,0%,-3%
Cc1cc(SC#N)cc(C)c1NC(=O)CCl,2.6µM*,3.3µM*,1%,-3%
COc1ccc(CSc2cccc3cccnc23)cc1[N+](=O)[O-],16µM*,?,2%,5%
CCC1(C)N=C(c2ccc3c(c2)OCO3)CC(c2ccccc2O)N1 (centres undefined),13µM*,13µM*,-16%,7%
COc1ccccc1/C=C1\Cc2ccccc2C1=O,?,?,-3%,3%
CC(C)n1ncc2c(C(=O)NCCOc3ccccc3F)cc(C3CC3)nc21,3.3µM*,12µM*,-1%,-4%
O=C(CCCOC(=O)c1ccc(O)cc1O)c1ccc(Br)cc1,23µM*,?,2%,-8%[0.505 µM]
COc1cc2nc(N3CCOCC3)nc(NC3CCN(C)CC3)c2cc1OC,16µM*,10µM*,4%,/
Cc1cccc(-n2c(SCC(=O)Nc3ccccc3Cl)nc3n[nH]c(C)c3c2=N)c1,21µM*,15µM*,?,6%
O=C(NCc1ccncc1)[C@@H]1CCCN1C(=O)[C@@H]1CCCN1C(=O)c1cccc2ccccc12,-26%,-25%,0%,/
CCOc1ccc(OCC(=O)OCC(=O)N(CC(C)C)c2c(N)n(Cc3ccccc3)c(=O)[nH]c2=O)cc1,-27%,-20%,1%,/
O=C(NCc1ccccc1Cl)C(=O)NCC(c1ccco1)S(=O)(=O)c1cccs1 (centres undefined),16µM*,?,2%,-3%
O=C(Nc1ccc(F)cc1)N(Cc1cccs1)Cc1cc2cc3c(cc2[nH]c1=O)OCO3,16µM*,?,32µM*,0%
O=C(c1cccc2ccccc12)C1CCCN(C(=O)CCCn2cncn2)C1 (centres undefined),16µM*,-22%,/,0%
COCCn1c(C)c(C)c2c(NCCc3ccccc3)ncnc21,16µM*,23µM*,-2%,/
CC(=O)NC(CC(=O)N1CCN(C(C)=O)CC1)c1ccccc1 (centres undefined),6%,-1%,-2%,0%
COc1ccc(/C=C/C(=O)NC(C)(C)C)cc1S(=O)(=O)N1CCOCC1,-7%,-13%,-1%,-3%
COc1ccc(C(=O)c2c(C(F)(F)F)oc3c2C(=O)c2ccccc2C3=O)cc1,7.3µM*,4.6µM*,3.2µM*,12%
Cc1cccc(OCc2nnc(SCC(=O)N(C)C3CCCCC3)o2)c1,?,18µM*,/,-3%
CC(=O)Nc1cccc(C(=O)N2CCN(S(=O)(=O)c3ccc(C4CCCCC4)cc3)CC2)c1,23µM*,?,0%,/
COc1cccc(/C=C/C(=O)NNC(=O)c2ccncc2)c1OC,-4%,2%,2%,2%
Cc1ccc(Cl)cc1NC(=O)Cn1ncc2c(C)n(Cc3ccccc3F)c(C)c2c1=O,?,?,-27%,5%
COc1cc(Cl)c(S(=O)(=O)NCCc2c(C)[nH]c3c(C)cccc23)cc1Cl,/,/,0%,11%
SMILES,DT40 TDP1 no CPT,TDP1 cell CPT,ClpP mod,TDP1 block
Cc1cc(C)cc(C(=O)NC(CC(N)=O)c2ccc(NC3CCCCCC3)c([N+](=O)[O-])c2)c1 (centres undefined),?,?,-5%,5%
C=CCN1C(=O)C2(NNc3ccccc3O2)c2ccccc21 (centres undefined),8.2µM*,6.5µM*,-6%,11%
ONCc1ccccc1,/,/,/,-1%
CCCCOc1ccc(C(=O)Nc2ccncc2)cc1,2.6µM*,5.2µM*,-15%,1%
CCS(=O)(=O)Nc1ccc(C2=NN(C(=O)c3ccco3)C(c3cccs3)C2)cc1 (centres undefined),?,?,-8%,6%
CCOC(=O)CC(NC(=O)CCc1c(C)nc2c(-c3ccccc3)c(C)nn2c1C)c1ccc(OC(C)C)cc1 (centres undefined),?,?,-2%,-5%
COc1ccc(Cn2c(CO)cnc2SCc2ccc(F)cc2)cc1,18µM*,?,-5%,5%
Cc1ccc(S(=O)(=O)N(CC(=O)N2CCc3ccccc3C2)c2ccc(Cl)c(Cl)c2)cc1,?,?,0%,-5%
CCCNC(=O)C1(CC2CC(c3ccccc3)=NO2)CCN(C(=O)CCCCCBr)CC1 (centres undefined),4%,-7%,1%,/
CC1(C(=O)N2Cc3ccccc3C2)CCN1C(=O)C1(c2ccccc2)CC1 (centres undefined),21µM*,?,2%,/
CCOc1ccc(NC(=O)Cn2c(=O)n(CCCCC(=O)NCCc3ccc(Cl)cc3)c(=O)c3ccccc32)cc1,-25%,?,-2%,1%
CCOC(=O)C1=C(CN2CCN(c3ccccc3F)CC2)NC(=O)NC1c1ccc(OC)cc1 (centres undefined),?,?,-5%,-5%
CCOc1ccccc1C(=O)NCc1ccc2c(c1)CCN2C(C)=O,1.6µM*,0.92µM*,-3%,1%
c1ccc2c(C(c3nnnn3-c3ccc4c(c3)OCCO4)N3CCCC3)ccnc2c1 (centres undefined),?,-2%,-2%,/
CC1CC(C)CN(C(C(=O)NC2CCCCC2)c2cc3ccccc3o2)C1 (centres undefined),26µM*,?,-9%,/
CC(C)OC(=O)c1ccc(NC(=O)Cn2c(-c3nonc3N)nc3ccccc32)cc1,-13%,-1%,-2%,/
O=C(c1cc(Br)ccc1O)N1CCN(S(=O)(=O)Cc2ccccc2)CC1,12µM*,?,-1%,1%
CC1(C(=O)NS(=O)(=O)C2CC2)CCCN(C(=O)c2cccs2)C1 (centres undefined),6.5µM*,5.2µM*,0%,/
Cc1ccc(C(=O)N2CCN(S(=O)(=O)N3CCCCC3)CC2)cc1,1%,-4%,-1%,0%
O=C(c1ccc(F)cc1)c1cn(Cc2ccccc2)c2cc3c(cc2c1=O)OCO3,?,?,2%,2%
Cc1cc(N2CCOCC2)nc(NCc2ccccc2)n1,13µM*,21µM*,-1%,5%
Cc1ccc(S(=O)(=O)N(C)c2ccc(C(=O)Nc3c(C)n(C)n(-c4ccccc4)c3=O)cc2)cc1,-9%,-12%,3%,-2%
COc1ccc(-c2c(C)nn3c(C(F)(F)F)cc(-c4ccc(C)cc4)nc23)cc1,-4%,3%,-1%,3%
CCc1ccc(OCC(=O)Nc2ccc3c(c2)c2ccccc2n3CC)c(Br)c1,?,?,-9%,3%
CCOc1ccc(C(=O)C2CCN(C(=O)c3ccc([N+](=O)[O-])cc3)CC2)cc1,21µM*,?,1%,/
CCCC/C=C/[C@H](C)[C@@](C)(COC(=O)c1ccc(Br)cc1)Cc1ccccc1,/,/,/,22%
COc1ccc2nc(Nc3nc(C)c(C(C)=O)s3)sc2c1,16µM*,?,-8%,5%
CNC(=O)[C@H]1O[C@@H](n2cnc3c(NCc4cccc(I)c4)ncnc32)[C@H](O)[C@@H]1O,16µM*!,?,0%,7%
COC(=O)c1ccc(Cl)c(NC(=O)NC23CC4CC(CC(C4)C2)C3)c1,18µM*,23µM*,-2%,6%
